Compound activity deposited in PubChem BioAssay by National Center for Advancing Translational Sciences (NCATS).
This is a sample that favours compounds with a hit; in the whole collection about 12% have one here.
HP1b binding inh: HP1-beta chromodomain-methylated histone interaction inhibition; Potency, µM (titrated, usually from 114 µM), for inactives: top-dose activity change, negative = inhibition, actives largely listed as inhibitors; AlphaScreen HP1-beta / biotin-H3K9me3 peptide binding; AID 540317; hit rate 0.56% among 390,000; further: nearly all actives have a fitted effect of over 70% in size
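AlphaScreen: HP1-beta (50 nM) preformed 30 min with biotin-H3(1-18)K9me3 peptide (50 nM) in PBS pH 7.4, 0.01% Tween-20. Compound added for 30 min at RT, then streptavidin donor/nickel chelate acceptor beads (10 ug/mL) for 30 min.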
JMJD2A Tudor: inhibitors of human JMJD2A Tudor domain; AlphaScreen JMJD2A-Tudor / H3K4me3 peptide binding; hit rate 4.4% among 390,000; O75164; Potency, µM (doses to about 114 µM), for the others: top-dose activity change, negative = inhibition, usual class: inhibitors; further: on the % scale 0 is the no-effect control and ±100 the full control effect; nearly all actives have a fitted effect of over 50% in size
Target sequence (O75164 whole entry, looked up, the tested form may be a part): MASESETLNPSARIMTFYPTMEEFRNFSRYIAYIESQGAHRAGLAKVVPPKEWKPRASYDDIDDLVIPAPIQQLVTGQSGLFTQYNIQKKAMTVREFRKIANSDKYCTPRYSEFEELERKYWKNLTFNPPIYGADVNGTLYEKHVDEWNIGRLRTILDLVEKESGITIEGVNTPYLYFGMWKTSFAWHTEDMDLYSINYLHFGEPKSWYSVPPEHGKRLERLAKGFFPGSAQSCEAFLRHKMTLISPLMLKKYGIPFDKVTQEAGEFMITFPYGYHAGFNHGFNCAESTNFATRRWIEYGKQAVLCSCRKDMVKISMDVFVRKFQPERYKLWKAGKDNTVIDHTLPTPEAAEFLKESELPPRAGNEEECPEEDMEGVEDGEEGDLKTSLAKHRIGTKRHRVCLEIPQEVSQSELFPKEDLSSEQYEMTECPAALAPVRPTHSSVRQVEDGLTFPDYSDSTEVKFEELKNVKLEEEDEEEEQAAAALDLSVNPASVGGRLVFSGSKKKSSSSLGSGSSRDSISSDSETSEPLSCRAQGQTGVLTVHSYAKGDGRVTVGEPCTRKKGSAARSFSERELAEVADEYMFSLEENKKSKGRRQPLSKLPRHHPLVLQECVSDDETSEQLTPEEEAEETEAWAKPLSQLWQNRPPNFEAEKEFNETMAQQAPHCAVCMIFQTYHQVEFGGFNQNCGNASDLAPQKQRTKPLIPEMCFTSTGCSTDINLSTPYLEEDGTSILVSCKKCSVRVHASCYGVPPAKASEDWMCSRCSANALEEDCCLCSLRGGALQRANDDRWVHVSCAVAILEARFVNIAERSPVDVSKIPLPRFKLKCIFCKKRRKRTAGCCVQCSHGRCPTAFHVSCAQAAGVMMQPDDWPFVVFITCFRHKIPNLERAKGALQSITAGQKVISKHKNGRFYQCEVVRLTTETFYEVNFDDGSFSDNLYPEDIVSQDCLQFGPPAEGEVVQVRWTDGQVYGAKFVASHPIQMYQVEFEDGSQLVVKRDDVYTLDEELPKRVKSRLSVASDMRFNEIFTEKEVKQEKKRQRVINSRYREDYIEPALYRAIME
BAZ2B inh: inhibitors of human BAZ2B bromodomain. Q9UIF8. AlphaScreen BAZ2B-H3K14Ac peptide displacement. Potency, µM (top dose mostly 114 µM), without a hit: at the highest dose activity change, negative = inhibition, usual class: inhibitors. hit rate 4.4% among 360,000. AID 504333; further: on the % scale 0 is the no-effect control and ±100 the full control effect; nearly all actives have a fitted effect of over 60% in size
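Protein-peptide AlphaScreen: BAZ2B 50 nM, b-H3K14Ac 50 nM, 1x PBS pH 7.4 + 0.01% Tween-20. Preincubation 30 min RT; cpd 30 min RT (top 110 uM); beads 20 min RT, light-protected.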
L3MBTL1 block: blocks human L3MBTL1 | AlphaScreen L3MBTL1–H3K9me1 peptide binding | Potency, µM (titrated, usually from 57.1 µM), inactives show top-dose activity, negative = inhibition, actives largely listed as inhibitors | hit rate 0.66% among 230,000 | AID 485360; further: on the % scale 0 is the no-effect control and ±100 the full control effect; nearly all actives have a fitted effect of over 60% in size
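L3MBTL1 (50 nM) pre-complexed 30 min with biotinylated H3(1-15)K9me1 peptide (75 nM), then compounds added for 30 min at room temperature; AlphaScreen streptavidin donor/nickel chelate acceptor beads (10 ug/mL final) read after 30 min dark incubation.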
G9a inh: blocks human histone lysine methyltransferase G9a. hit rate 8.8% among 350,000. Potency, µM (doses to about 102 µM), for inactives: top-dose activity, negative = inhibition, actives largely listed as inhibitors. G9a H3K9 monomethylation, AlphaScreen, 2 h. Q96KQ7; further: on the % scale 0 is the no-effect control and ±100 the full control effect; nearly all actives have a fitted effect of over 75% in size
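AlphaScreen detection with an anti-monomethyl H3K9 antibody quantified product after a 2 h room-temperature reaction containing 500 nM biotinylated H3K9 peptide, 20 µM SAM and 20 nM enzyme, which had been preincubated 15 min with compound.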
Sfp inh: Sfp phosphopantetheinyl transferase inhibition. Q9F4F7. Biochemical Sfp PPTase activity, qHTS. Potency, µM, for the others: largest response in the series, negative = inhibition, hits mostly inhibitors. hit rate 3.5% among 310,000;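 further: the enzyme is Sfp with the accession as filed and its product quenches rhodamine fluorescence; 0% = enzyme reaction without inhibitor and -100% = no enzyme wells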
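After 15 min at room temperature with compound, 15 nM Sfp received 5 uM rhodamine-CoA plus 12.5 uM BHQ-2-ybbR (50 mM Hepes pH 7.6, 10 mM MgCl2). Rate came from the fluorescence difference over 30 min, ex 525/em 598 nm.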
* = called active by the depositor; ? = inconclusive; . = no result shown; ! = a repeat was not active; [ ] = remark or other dose. The call rests on the fitted dose curve; in most records, active means well fitted curve in the direction sought with a large enough effect; inconclusive means small, poorly fitted or top-dose-only effect, or another doubt; inactive means no such curve, though single readings can be large; an effect the other way counts as inactive or inconclusive. Potency means the concentration at half of the fitted maximal effect.

SMILES	HP1b binding inh	JMJD2A Tudor	BAZ2B inh	L3MBTL1 block	G9a inh	Sfp inh
CCCn1nnc(NC(=S)NC(=O)Cc2ccccc2)n1	22%	-1%	-1%	43%	32µM*	-14%
CCN1CCN(c2nc(Nc3ccc(C)c(C)c3)nc(N)c2[N+](=O)[O-])CC1	?	?	?	-19%	10µM*	11%
CCOc1ccc(NC(=O)c2sc3nc(N4CCOCC4)c4c(c3c2N)CCCC4)cc1	29%	-11%	-17%	.	?	-4%
O=C(CSc1nccc(=O)[nH]1)c1ccccc1Br	1%	-1%	-18%	.	7.9µM*	50µM*
CCOc1ccc(/C(C)=N/N2C(=O)C(CC(=O)Nc3ccc(OC)cc3[N+](=O)[O-])SC2=Nc2cccc(C)c2C)cc1 (stereo unspecified)	9%	-29%	-38%	-10%	35µM*	-9%
CCCC(=O)N1c2nc(-c3ccco3)nn2C2(CCCCC2)[C@@H]2CCCC[C@@H]21	6%	-25%	?	.	?	.
O=C(Cn1cc(S(=O)(=O)Cc2ccccc2Cl)c2ccccc21)Nc1ccc(F)cc1F	13%	-9%	4%	.	5%[59 µM]	.
O=C1CS/C(=N/N=C2C3CC4CC(C3)CC2C4)N1	31%	0%	2%	12%	-12%	24%
CCCCc1nc2ccccc2c(NC(=O)CN(CC)CC)c1CCC	?	28µM*	56µM*	.	32µM*	?
O=S(=O)(Nc1ccc(N2CCOCC2)cc1)c1ccc(F)cc1F	-19%	-18%	-3%	2%	-3%	21%
Cn1c(N2CCOCC2)nc(-c2ccccc2)c1-c1ccccc1	-12%	-31%	?	.	50µM*	1%
O=C(N/C(=C\c1ccc(-c2ccccc2)o1)C(=O)N1CCOCC1)c1ccccc1	-24%	56µM*	-32%	-9%	50µM*	-2%
C=CCn1c(C(c2ccccc2)c2ccccc2)n[nH]c1=S	23%	-18%[57.1 µM]	-30%	-13%	10µM*	-19%
CCOc1ccc(NCc2nc3ccccc3n2CCOc2ccc(C)cc2)cc1	?	11µM*	13µM*	.	14µM*	.
COc1ccc2c(C)cc(SCC(=O)NC3CCCCC3)nc2c1	21%	-10%	.	10%	.	.
CCN1C(=O)CC(c2ccco2)Sc2ccccc21 (stereo unspecified)	-5%	-27%	?	-2%	50µM*	40µM*
COc1ccc(C(=O)Nc2ccc(N(C)Cc3ccccc3)c(C(=O)O)c2)cc1	7%	?	?	.	-7%[59 µM]	.
COCCN(CCOC)S(=O)(=O)c1ccc(C(=O)Nc2nc(C)c(C(C)=O)s2)cc1	16%	-18%	-3%	8%	37%[12.7 µM]	7%
O=[N+]([O-])c1cc([N+](=O)[O-])c(Oc2ccc(Br)cc2Br)cc1NN1CCCCC1	?	10µM*	?	11%	16µM*	5%
O=C/C(=C\Nc1ccc(Cl)cn1)c1nc2cc(Cl)ccc2o1	36%	-3%	-2%	.	-10%[59 µM]	5%
O=C(CN1C(=O)COc2ccccc21)NCCc1ccc(Cl)cc1	32%	-8%	-1%	.	0%[59 µM]	.
COc1ccc(-c2ccc(CCC(=O)O)n2-c2ccccc2C(F)(F)F)cc1	18%	?	?	.	?	.
CCOc1ccc(NC(=O)CN(C)C(=O)c2ccc(NC3CC3)c([N+](=O)[O-])c2)cc1OCC	-2%	-22%	-32%	-7%	?	.
CC1CN(Cc2ccccn2)CCC1=O (stereo unspecified)	13%	-4%	-15%	3%	7.9µM*	14%
CC(c1ccc(O)cc1)(c1ccc(O)cc1)c1ccc(CCBr)cc1	4%	-33%	?	.	79µM*	-3%
SMILES	HP1b binding inh	JMJD2A Tudor	BAZ2B inh	L3MBTL1 block	G9a inh	Sfp inh
NNc1nc2ccccc2nc1C(F)(F)F	-8%	8%[11.4 µM]	-15%	.	8.9µM*	-24%
Nc1nc(-c2ccccc2)[nH]c(=O)c1N=O	8%	-22%	79µM*	.	?	?
CCC1=NN2C(=N)/C(=C\c3ccc(SCc4ccco4)o3)C(=O)N=C2S1	-15%	?	50µM*	.	7.1µM*	45µM*
Cc1ccc2nc(-c3cccc(N)c3)oc2c1	29%	-10%	-7%	.	0%	-1%
Oc1ccc(/C=N/Nc2ccc3ccccc3c2)c(O)c1	?	?	?	-17%	6.3µM*	50µM*
COc1ccc(NC(=S)Nc2ccccc2F)c(OC)c1	14%	-11%	-2%	-5%	11%	-23%
Cc1ccc2c(c1)c1c(c(=O)n(-c3cccc(Cl)c3)c(=O)n1CC(=O)NCC1CCCO1)n2C (stereo unspecified)	58%	-11%	-1%	.	?	.
CCN1CCN(c2ccc(S(=O)(=O)N3CCOCC3)cc2NC(=O)COc2ccc(F)cc2Cl)CC1	24%	-33%	?	.	.	2%
O=c1/c(=C\c2cc([N+](=O)[O-])cc([N+](=O)[O-])c2O)sc2nc3ccccc3n12	?	20µM*	50µM*	.	6.3µM*	22µM*
COC(=O)c1ccc(C2C(C(=O)c3ccc(C)o3)=C(O)C(=O)N2c2cc(C)on2)cc1 (stereo unspecified)	26%	-12%	-35%	.	50µM*	-5%
COc1ccc(S(=O)(=O)N(CC(=O)Nc2cc(C)cc(C)c2)c2ccc(Cl)cc2)cc1	9%	-2%	-5%	.	-11%[59 µM]	.
O=C(c1ccc(S(=O)(=O)N2CCC(c3nc4ccccc4s3)CC2)cc1)N1CCCCC1	22%	-18%	.	.	.	.
O=C(NCc1ccco1)C1CCN(C(=O)N2CCOc3ccc(Cl)cc32)CC1	44%	-20%	-32%	.	-32%[59 µM]	.
CCOc1ccc(-c2nn(-c3ccccc3)cc2/C=C2\SC(=S)N(Cc3ccco3)C2=O)cc1	-2%	?	-9%	2%	9%[59 µM]	1%
CN(C)c1ccc(/C=N/NC(=O)c2sccc2-n2cccc2)cc1	17%	-17%	-24%	-23%	28µM*	-5%
CCOc1ccc(-c2nc(-c3ccccc3)c(-c3ccccc3)[nH]2)cc1OCC	41%	-15%	-12%	.	14%[59 µM]	.
CCc1cccc(-n2c(=O)c3cccnc3n2CC(=O)NCc2ccccc2)c1	82%	15%	32%	.	29%[59 µM]	.
CC(C)(C)c1ccc(O)c(/C=N\O)c1	30%	?	-7%	.	29%[59 µM]	22%
COc1cc(CN2CCN(C(=O)c3cccc4ccccc34)CC2)cc(OC)c1O	?	22µM*	50µM*	1%	6.3µM*	-29%
Brc1ccc(-c2csc(N3CCCCC3)n2)cc1	.	.	23%	18%	5%[12.7 µM]	.
CC1Cc2cccc3c(O)c(C(=O)c4nn[nH]n4)c(=O)n1c23 (stereo unspecified)	61%	?	?	3%	8.9µM*	-32%
O=C(Nc1cccc(Cl)c1)N1Cc2ccccc2Oc2ncccc21	20%	-8%	-16%	.	-5%[59 µM]	.
